Screening data from PubChem BioAssay.
Most compounds without a hit are left out; they make up all but 3% or so of the library.
PP5 primary = PP5 (human) phosphatase inhibition | P53041 | purified PP5c, OMFP substrate fluorescence | inhibition, % at 6.7 µM | actives 0.18% (n = 320,000) | AID 1987;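 active = inhibition above the campaign's mean inhibition across all tested compounds plus 3 SD, cut at about 9.5% in these data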
PAFAH1B3 FP inh = inhibitors of human PAFAH1B3. Q15102. recombinant PAFAH1B3, FP-rhodamine probe, fluorescence polarization. inhibition, % at 3.39 µM. actives 0.28% (n = 340,000);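 active = inhibition above the screen-wide average of all tested compounds plus 3 SD, cut at about 25% in these data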
Target sequence (Q15102 whole entry, looked up): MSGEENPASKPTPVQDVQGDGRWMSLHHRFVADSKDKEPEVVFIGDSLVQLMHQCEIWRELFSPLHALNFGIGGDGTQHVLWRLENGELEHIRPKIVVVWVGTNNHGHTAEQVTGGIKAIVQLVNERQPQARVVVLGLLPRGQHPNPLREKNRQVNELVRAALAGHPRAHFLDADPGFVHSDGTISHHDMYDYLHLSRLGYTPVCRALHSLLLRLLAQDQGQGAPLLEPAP
PAFAH1B2 inh = PAFAH1B2 (human) inhibition; P68402; actives 1.2% (n = 340,000); inhibition, % at 3.39 µM; recombinant PAFAH1B2, FP-rhodamine activity probe, fluorescence polarization;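 active = inhibition above the mean of all tested compounds plus 3 SD, cut at about 24% in these data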
Fh CTSL1 inh = counter-screen for PFM18AAP inhibitors: inhibitors of F. hepatica cathepsin L1. recombinant F. hepatica cathepsin L1, Z-Leu-Arg-MCA fluorescence. AID 1906. actives 0.49% (n = 300,000). inhibition, % at 5.96 µM;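 active = inhibition above the mean of all tested compounds plus 3 SD, set per screening campaign, cut at about 17% in these data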
pPAFAH FP inh = inhibitors of human plasma PAF acetylhydrolase (pPAFAH); actives 1.5% (n = 330,000); Q13093; recombinant pPAFAH, FP-rhodamine probe fluorescence polarization; inhibition, % at 3.39 µM;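 active = inhibition above the mean inhibition across the screen plus 3 SD, cut at about 25% in these data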;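 note: inhibitors block binding of the rhodamine activity-based probe so polarization drops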
Target sequence (Q13093 whole entry, looked up): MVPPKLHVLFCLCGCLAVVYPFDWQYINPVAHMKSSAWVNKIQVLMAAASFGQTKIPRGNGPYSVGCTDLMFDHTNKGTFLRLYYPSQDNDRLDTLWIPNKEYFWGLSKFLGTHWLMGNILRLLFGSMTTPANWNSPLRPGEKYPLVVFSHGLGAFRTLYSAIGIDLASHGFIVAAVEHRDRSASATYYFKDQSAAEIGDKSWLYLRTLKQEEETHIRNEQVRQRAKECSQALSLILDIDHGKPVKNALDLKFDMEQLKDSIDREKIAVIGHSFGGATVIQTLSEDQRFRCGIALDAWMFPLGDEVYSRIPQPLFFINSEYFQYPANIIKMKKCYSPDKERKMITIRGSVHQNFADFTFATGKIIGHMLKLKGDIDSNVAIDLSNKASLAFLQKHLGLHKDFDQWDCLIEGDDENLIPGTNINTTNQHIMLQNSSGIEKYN
PAFAH2 inh = inhibitors of human PAFAH2; recombinant PAFAH2, FP-rhodamine activity probe, fluorescence polarization; inhibition, % at 3.39 µM; actives 0.99% (n = 340,000);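 active = inhibition above the mean over all tested compounds plus 3 SD, cut at about 30% in these data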;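 note: inhibitors block probe labeling of enzyme so polarization drops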
pPAFAH confirm = confirmation of human plasma PAF acetylhydrolase (pPAFAH) inhibitors; shares compounds with pPAFAH FP inh; recombinant pPAFAH, FP-Rh probe fluorescence polarization; inhibition, % at 3.39 µM; actives 72% (n = 2,300);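 active = mean inhibition of the triplicate above the hit cutoff set for the earlier primary screen, cut at about 25% in these data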
Large screens that a line does not name were inactive (follow-up assays come after a bar, where shown).

O=C(O)c1ccc(C(=O)c2cc([N+](=O)[O-])cc([N+](=O)[O-])c2)cc1	none (no result: PP5 primary, Fh CTSL1 inh, pPAFAH FP inh)
Cc1ccc(C)c(-n2ccnc2SCC(=O)Nc2cccc(S(=O)(=O)NC3=NCCC3)c2)c1	none (no result: Fh CTSL1 inh)
CN(CCO)c1nc(N)c2c(N)nc3c(c2c1C#N)CC(=O)N3Cc1cccs1	none
COc1ccc(C(C(=O)NCC2CCCO2)N(Cc2cccs2)C(=O)c2snc(C(N)=O)c2N)cc1OC (configuration not stated)	pPAFAH FP inh 38 | pPAFAH confirm inactive
CCc1noc(C)c1C(=O)OCC(=O)NC(C)c1ccccc1 (configuration not stated)	pPAFAH FP inh 35 (no result: Fh CTSL1 inh) | pPAFAH confirm inactive
O=S(=O)(Nc1ccc(-n2cccc2)cc1)c1ccc(Cl)c(Cl)c1	none
COC(=O)c1ccc(C(c2c(C)n(C)n(-c3ccccc3)c2=O)c2c(C)n(C)n(-c3ccccc3)c2=O)cc1	none
O=C(NCc1ccco1)/C(=C\c1cccs1)NC(=O)c1cccs1	none
Cc1ccc(C2=NCCn3nc4cc([N+](=O)[O-])ccc4c32)cc1	none
CCN(CC(=O)Nc1c(F)cccc1F)C(=O)c1ccc2c(c1)S(=O)(=O)N=C1CCCCCN12	none
Clc1cccc(-c2ccc(C3Nc4cccc5cccc(c45)N3)o2)c1	PAFAH1B3 FP inh 31, PAFAH1B2 inh 25, pPAFAH FP inh 39 (no result: PP5 primary, Fh CTSL1 inh) | pPAFAH confirm 38
O=C(O)c1ccccc1N/N=C/c1cc(Br)cc(Br)c1O	pPAFAH FP inh 41, PAFAH2 inh 35 | pPAFAH confirm 62
CCOc1cc(CNc2ccc(O)cc2)cc(Br)c1OCc1ccccc1F	pPAFAH FP inh 43 | pPAFAH confirm inactive
COc1ccccc1N1C(=O)c2ccc(C(=O)Nc3nccs3)cc2C1=O	pPAFAH FP inh 43 (no result: PAFAH1B3 FP inh, PAFAH1B2 inh, PAFAH2 inh) | pPAFAH confirm inactive
Cc1[nH]c2ccc(C(=O)OCC(=O)NC3(C#N)CCCCC3)cc2c1C	pPAFAH FP inh 45, PAFAH2 inh 86 | pPAFAH confirm 43
Cc1cc(=O)[nH]c2ccc(S(=O)(=O)Nc3ccc(O)cc3)cc12	none
CCCCCn1c(SCC2CCCO2)nc2cc(C(=O)N3CCC(C(N)=O)CC3)ccc2c1=O (configuration not stated)	pPAFAH FP inh 42 | pPAFAH confirm inactive
CN(C)C(=O)NC(Nc1ccc(Cl)cc1Cl)C(Cl)(Cl)Cl (configuration not stated)	pPAFAH FP inh 42 | pPAFAH confirm inactive
COC(=O)COc1ccc(C2Nc3c(Cl)ccc(C(=O)O)c3C3C=CCC32)cc1 (configuration not stated)	pPAFAH FP inh 36 | pPAFAH confirm inactive
CCSc1nnc(NC(=O)CSc2sc3c(O)cc(=O)[nH]c3c2C#N)s1	PAFAH1B2 inh 29, pPAFAH FP inh 39, PAFAH2 inh 50 | pPAFAH confirm 35
CC1Oc2cc3oc4c(O)c(O)ccc4c(=O)c3c(O)c2C1(C)C (configuration not stated)	pPAFAH FP inh 75, PAFAH2 inh 32 | pPAFAH confirm 83
COc1ccc(CCNC(=O)COC(=O)c2ccc(C)s2)cc1OC	none (no result: Fh CTSL1 inh)
COc1cccc(/C=C2\NC(=O)NC2=O)c1O	none
O=C(NNC(=O)c1ccc(F)c(S(=O)(=O)N2CCOCC2)c1)c1ccc([N+](=O)[O-])cc1	none (no result: Fh CTSL1 inh)
NNC(=O)c1cc2ccccc2cc1O	pPAFAH FP inh 43 | pPAFAH confirm inactive
Oc1ccc(Cl)cc1N=Cc1sc2ccccc2c1Cl	none
O=C1S/C(=C/c2ccc(N3CCOCC3)o2)C(=O)N1Cc1ccc(F)cc1	none
COc1ccc(CNC(=O)COC(=O)C2CC2C)cc1OC (configuration not stated)	none
CC1=C([N+](=O)[O-])C(c2cccc(Br)c2)C2=C(N1)c1ccccc1C2=O (configuration not stated)	pPAFAH FP inh 38 | pPAFAH confirm 26
CCOc1ccc2cc(C#N)c(SCC(=O)N3CCOCC3)nc2c1	pPAFAH FP inh 82 | pPAFAH confirm inactive
c1coc(-c2nc(-c3ccco3)c(-c3ccco3)nc2-c2ccco2)c1	PAFAH1B3 FP inh 47, PAFAH1B2 inh 45, pPAFAH FP inh 100, PAFAH2 inh 73 | pPAFAH confirm 43
Cc1ccc(-n2c(CCc3ccccc3)n[nH]c2=S)cc1C	none
Cn1cnc2c(cnn2C)c1=N	none (no result: PP5 primary, Fh CTSL1 inh, pPAFAH FP inh)
CN(C(=O)COC(=O)c1cncc(Br)c1)C1CCCCC1	none (no result: PP5 primary, Fh CTSL1 inh)
COc1ccc(C(=O)CC(=O)C(=O)Nc2ccc([N+](=O)[O-])cc2C)cc1	pPAFAH FP inh 48 | pPAFAH confirm inactive
N#CC1=C(N)N2C(=C(C#N)C1c1ccc(Br)cc1)Nc1ccccc12 (configuration not stated)	pPAFAH FP inh 63 (no result: PAFAH1B3 FP inh, PAFAH1B2 inh, PAFAH2 inh) | pPAFAH confirm 71
COC(=O)c1cc(C(=O)OCC(=O)c2ccc[nH]2)cc([N+](=O)[O-])c1	none (no result: Fh CTSL1 inh)
NS(=O)(=O)c1ccc(Sc2ccc3ccccc3c2)nc1	none
Cc1cccc(SCc2noc(C(=O)NCC3CCCO3)c2C(=O)O)c1 (configuration not stated)	none
Nc1nc(-c2ccco2)c(-c2ccco2)s1	pPAFAH FP inh 37 | pPAFAH confirm inactive
Cc1ccc(/C(=N\O)c2oc3c(C)c4oc(=O)cc(C)c4cc3c2C)cc1	none
O=C(c1ccc2nc(-c3ccco3)c(-c3ccco3)nc2c1)N1CCN(c2ncccn2)CC1	pPAFAH FP inh 49 | pPAFAH confirm inactive
O=C(Cc1ccccc1)N/N=C/c1cc(Br)cc(Br)c1O	none
CCOc1ccc2[nH]c3c(N4CCN(c5ccccn5)CC4)ncnc3c2c1	pPAFAH FP inh 44 | pPAFAH confirm inactive
N#CC1=C(S)N(c2ccccc2)C(c2ccco2)NC1=O (configuration not stated)	none
Cc1sc(NC(=S)NC(=O)C(C)(C)C)c(C(N)=O)c1C	none
Cc1ccc(N=Cc2cccc(O)c2O)c(C)c1	pPAFAH FP inh 37 | pPAFAH confirm inactive
CC(C)=CCc1c(O)cc2oc3c(CC=C(C)C)c(O)c(O)c(CC=C(C)C)c3c(=O)c2c1O	PAFAH1B3 FP inh 30, pPAFAH FP inh 59 | pPAFAH confirm 56
O=c1oc(-c2cccs2)nc2sc3c(c12)CCCCC3	none
O=C(Oc1ccc(Oc2ccccc2)cc1)N1CCC(O)CC1	pPAFAH FP inh 94 | pPAFAH confirm 92
CC(=O)c1ccc(O)c(CC=C(C)C)c1O	none
CCCC(=O)Nc1sc(C)c(C)c1C#N	none
